Assay outcomes deposited in PubChem BioAssay by National Center for Advancing Translational Sciences (NCATS).
Shown are actives, neighbours in structure and some others; about 3% of the full set was active somewhere.
Nrf2 block: inhibitors of Nrf2 signaling | A549 ARE-Fluc reporter, luciferase luminescence, 18-24 h | Potency, µM (series often up to 46 µM), for the others: at the top dose activity change, negative = inhibition, most hits filed as inhibitors | 360,000 compounds, 2.1% hits; further: on the % scale 0 is the no-effect control and ±100 the full control effect; nearly all actives have a fitted effect of over 60% in size
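Concentration-response testing used A549 ARE_Fluc cells at 5000 cells/well. Following an 18-24 h compound incubation, viability was read by fluorescence (Ex 405/Em 525) and luciferase output by luminescence.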
rTrxR1 inhibitor: inhibitors of rat thioredoxin reductase 1 | recombinant rTrxR1, NADPH fluorescence consumption, selenite substrate | Potency, µM (doses to about 114 µM), for inactives: top-dose activity change, negative = inhibition, most hits filed as inhibitors | 390,000 compounds, 1% hits; further: on the % scale 0 is the no-effect control and ±100 the full control effect; nearly all actives have a fitted effect of over 65% in size
Target sequence (O89049 whole entry, looked up): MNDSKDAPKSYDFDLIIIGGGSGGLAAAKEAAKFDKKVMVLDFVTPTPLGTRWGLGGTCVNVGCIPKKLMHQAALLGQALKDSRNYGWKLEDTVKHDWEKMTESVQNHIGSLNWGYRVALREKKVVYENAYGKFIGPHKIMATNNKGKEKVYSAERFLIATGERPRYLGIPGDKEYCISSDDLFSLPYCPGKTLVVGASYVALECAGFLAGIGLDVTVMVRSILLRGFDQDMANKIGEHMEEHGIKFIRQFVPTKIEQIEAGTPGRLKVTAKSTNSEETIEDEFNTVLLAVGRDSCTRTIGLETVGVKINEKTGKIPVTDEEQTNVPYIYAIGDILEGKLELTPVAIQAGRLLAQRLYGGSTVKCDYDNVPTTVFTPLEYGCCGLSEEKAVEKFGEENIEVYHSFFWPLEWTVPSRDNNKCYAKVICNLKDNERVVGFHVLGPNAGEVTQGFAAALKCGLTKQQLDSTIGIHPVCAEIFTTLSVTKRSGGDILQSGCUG
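Rat TrxR1 (90 nM in the dispensed reagent) was pre-reduced with 400 uM NADPH for 5 min at room temperature, then incubated with compound for 15 min. After 400 uM selenite was added, NADPH fluorescence (Ex 340/Em 450 nm) was followed for 8 min.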
TrxR1 substrate: rat thioredoxin reductase 1 substrate activity; Potency, µM (titrated, usually from 114 µM), without a hit: top-dose activity change, negative = substrate turnover; AID 588456; 390,000 compounds, 0.01% hits; purified TrxR1 substrate turnover, NADPH consumption readout; further: on the % scale 0 is the no-effect control and ±100 the full control effect; nearly all actives have a fitted effect of over 50% in size
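Rat TrxR1, dispensed at 90 nM, was prereduced with 400 uM NADPH (final) for 5 min at ~22 deg C, then incubated with compound 15 min before 400 uM selenite. A first-read NADPH fluorescence drop versus no-compound background flagged substrates.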
Nrf2 activator: Nrf2 pathway activation; AREc32 ARE-luciferase reporter (MCF7-derived line), luminescence, 24 h; Potency, µM (top dose mostly 46.1 µM), inactives show at the highest dose activation, hits mostly activators; 410,000 compounds, 0.31% hits; further: % of control where 0% means no effect; nearly all actives have a fitted effect of over 65% in size
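Reporter line AREc32 (ARE-Fluc), seeded overnight in OPTI-MEM with 5% FBS; compound pin-transferred, 24 hr at 37 deg C, 5% CO2; luminescent read-out.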
A549 tox: A549 cytotoxicity, counter-screen for Nrf2 inhibitors; A549 ARE-Fluc cells, CellTiter-Fluor viability, 18-24 h; Potency, µM (series often up to 46 µM), for the others: top-dose activity change, negative = cytotoxicity, actives largely listed as inhibitors; 390,000 compounds, 0.16% hits; AID 504648; further: on the % scale 0 is the no-effect control and ±100 the full control effect
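A549 ARE-Fluc cells in 5% FBS OPTI-MEM, 5000 cells/well, rested 2 h then exposed to compounds in concentration-response for 18-24 h at 37 °C. Viability by CellTiter-Fluor fluorescence (Ex 405/Em 525) after 30 min; luciferase luminescence (BugLite, 15 min, RT) read afterwards.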
GALK inh: blocks human galactokinase activity. Purified GALK, Kinase-Glo residual ATP luminescence. Potency, µM (top dose mostly 57.5 µM), for the others: top-dose activity change, negative = inhibition, hits mostly inhibitors. 270,000 compounds, 0.007% hits. AID 1868; further: on the % scale 0 is the no-effect control and ±100 the full control effect
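5 nM enzyme, 35 uM ATP, 100 uM galactose, 20 mM HEPES pH8.0, 5 mM MgCl2; 1 h RT; residual ATP by Kinase-Glo Plus luminescence, qHTS format.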
Active calls of the source: *; i = inactive; u = inconclusive; x = not tested or not shown; [ ] = another dose, or the depositor's remark. The call rests on the fitted dose curve; in most records, active means well fitted curve in the direction sought with a large enough effect; inconclusive means small, poorly fitted or top-dose-only effect, or another doubt; inactive means no such curve, though single readings can be large; an effect the other way counts as inactive or inconclusive. Potency means the concentration at half of the fitted maximal effect.

SMILES	Nrf2 block	rTrxR1 inhibitor	TrxR1 substrate	Nrf2 activator	A549 tox	GALK inh
Cc1cc(NC(=O)C(C)C)cc(-c2nc3ncccc3o2)c1O	20%	6%	-1%	-1%	-2%	x
COc1ccc(-c2[nH]c(-c3ccc(O)cc3)nc2-c2ccccc2)cc1	9%	2%	31%	-3%	-4%	x
Cn1c(N/N=C/c2cccs2)cc(=O)n(C)c1=O	5%	-26%	9%	7.9µM*	-8%	2%
O=C1C(Cl)=C(Nc2ccc3cn[nH]c3c2)C(=O)c2ccccc21	u	u	u	-4%	u	4%
COc1ccc(S(=O)(=O)n2nc(OC(C)=O)cc2N)cc1	0%	18µM*	0%	0%	-1%	3%
COc1cccc(N2CC(NC(=O)c3ccco3)CC2=O)c1 (stereo not given)	x	23%[57.1 µM]	4%[57.1 µM]	0%	3%	x
COc1ccc(C(=O)N2CCN(Cc3cc(OC)c(O)c(OC)c3)CC2)cc1OC	5%	25µM*	12%	2%	0%	1%
Cc1ccc(C)c(N2CCN(C(=O)c3ccc4c(c3)N(Cc3ccc(F)cc3)C(=O)c3ccccc3S4=O)CC2)c1 (stereo not given)	-13%	46%	6%	-1%	1%	x
COc1ccc(OC)c(/C=C2\C=Cc3ccccc32)c1	x	5.6µM*	5%	x	x	x
C=C1[C@@H](O)[C@H](Cc2ccccc2)N(Cc2ccccc2Br)S1(=O)=O	u	14µM*	-3%	-3%	-1%	x
Cc1ccc(C(=O)Oc2oc(-c3ccccc3)nc2C=Nc2ccc(N(C)C)cc2)cc1	8%	u	-1%	0%[9.22 µM]	0%	-1%
N#C/C(=N\Nc1ccc([N+](=O)[O-])cc1)C(N)=S	u	-40%	-1%[57.1 µM]	2%	18µM*	x
CCOc1ccc(CCNC(=O)CCc2c(C)nc3cc(-c4ccccc4OC)nn3c2C)cc1	15µM*	73%	60%	-2%	-5%	x
CC1CCCCN1c1ncnc2ccccc12 (stereo not given)	u	8%	4%	3%	10%	0%
O=C(Nc1cc(Cl)ccc1O)c1cc(-c2ccco2)on1	-12%	-5%	1%	6.3µM*	-4%	0%
COc1ccc(CCNC(=O)CSc2ncc(C(=O)Nc3ccccc3)c(=O)n2C)cc1	u	24%	1%	3%	13%	x
O=S(=O)(Nc1cccc(-c2cn3cccnc3n2)c1)c1ccc(-c2ccccc2)cc1	x	-4%[57.1 µM]	47%[57.1 µM]	4%	2%	1%
COC(C(=O)Nc1ccc(S(=O)(=O)Nc2cccc3ccccc23)cc1)c1ccccc1 (stereo not given)	23µM*	1%	-3%	0%[9.22 µM]	-7%	-2%
O=C(N/N=C/c1c(Cl)nc2ccccn2c1=O)c1cccnc1	u	u	8%	14µM*	4%	1%
O=C(NC(NC(=S)Nc1cccc(Cl)c1)C(Cl)(Cl)Cl)OCc1ccccc1 (stereo not given)	16µM*	-10%	-11%	3%	u	-5%
CCC(=O)N1N=C(c2cccs2)CC1c1ccc(OC)cc1 (stereo not given)	-19%	16%	4%	4%	1%	2%
N#Cc1nc(Nc2ccc(F)cc2)nc(NC2CCCC2)n1	-13%	x	x	x	-16%	x
COC(=O)c1c(NC(=O)/C=C/C(=O)O)sc(C)c1-c1ccc(C(C)C)cc1	u	-8%[57.1 µM]	4%[57.1 µM]	10µM*	2%	-4%
C#CC(=O)N(c1ccc(OC)c(OC)c1)C(C(=O)NC1CCCC1)c1cccs1 (stereo not given)	23µM*	3.2µM*	1%	u	u	-5%
O=C(c1ccccc1F)N1c2nc(-c3ccco3)nn2C2(CCCCC2)[C@@H]2CCCC[C@@H]21	6%	25µM*	-3%	9%	-19%	x
SMILES	Nrf2 block	rTrxR1 inhibitor	TrxR1 substrate	Nrf2 activator	A549 tox	GALK inh
O=C(/C=C/c1ccccc1)NC(NC(=S)Nc1cc(Cl)ccc1Cl)C(Cl)(Cl)Cl (stereo not given)	4.1µM*	11%	-5%[57.1 µM]	9%	u	1%
S=C(NC1CC2CCC1C2)N1CCN(c2cccc(Cl)c2)CC1 (stereo not given)	16µM*	8%	0%	3%	-10%	6%
CNCC(O)COc1cccc(OC)c1 (stereo not given)	2%	-69%	-4%[57.1 µM]	0%	-1%	1%
O=c1ccc2ccc(O)cc2o1	5%	79µM*	i	2%	1%	x
CN(C)c1cccc(C(=O)OC(C(=O)Nc2ccc([N+](=O)[O-])cc2Br)c2ccccc2)c1 (stereo not given)	-13%	-2%	-6%	-1%	-8%	-1%
Cc1cc(C)c2nccc(/C=C/c3ccc(N(C)C)cc3)c2c1	x	11%	0%	x	x	x
COc1ccc(OC)c(NC(=O)Cn2cnc3ccc(S(=O)(=O)N4CCC(C)CC4)cc3c2=O)c1	u	12%	-7%	0%	-9%	x
CCCN(Cc1ccccc1)C(=S)Nc1cccc(C(F)(F)F)c1	21µM*	13%	-3%	3%	2%	0%
CC12CCC(O)CC1=CCC1C2CCC2(C)C(c3ccn[nH]3)CCC12 (stereo not given)	21µM*	5%[57.1 µM]	-8%[57.1 µM]	3%	-8%	x
COc1ccc(F)c(Cn2cnc3c(cnn3C(C)(C)C)c2=O)c1Cl	x	12%	5%	x	x	x
N/C(=N\OC(=O)c1cccs1)c1ccccc1	u	13%	-2%	10µM*	5%	4%
C/C(=C\c1ccc(C)o1)C(=O)c1c(C)cc(C)[nH]c1=O	-8%	50µM*	-9%	0%	-8%	-1%
COCc1cc(=O)[nH]c(SCCS(=O)(=O)c2ccc(C)cc2)n1	8%	1%[57.1 µM]	7%[57.1 µM]	8%	-1%	1%
Cc1ccc(NS(=O)(=O)c2cc(C(=O)NCCSc3ccc(C)cc3)ccc2C)cc1	23µM*	7%[57.1 µM]	-3%	0%	-22%	6%
CN(Cc1ccccc1)C(=O)COC(=O)/C=C/c1ccco1	6%	-78%	-9%	10%	-7%	8%
COc1ccc2cc(C(=O)NCc3ccc4c(c3)CCN4C(=O)c3ccc(F)cc3)[nH]c2c1	x	-8%[57.1 µM]	-9%[57.1 µM]	0%	-5%	x
Nc1ccccc1SSc1ccccc1N	-9%	122%[57.1 µM]	-6%[57.1 µM]	23%	2%	-1%
